Among the data in PubChem BioAssay (EPA / NIEHS) are outcome and AC50 values, retold here.

As usually defined, the AC50 is the concentration at which the activity in the assay is half-maximal.

SMILES strings stand for the structures. Calls of active or inactive are those of the source. How the source made its calls: active means hit-call score of the fitted dose curve at least 0.9, where 1 is the maximum; inactive means score below 0.9.

Test [1] is described as follows: ATG_GLI_CIS: Attagene CIS-FACTORIAL HepG2 Assay for human Zinc Finger Protein GLI1 (AID 2282945). Particulars: HepG2, Attagene cis-factorial reporter mRNA, GLI element; actives raise or lower the signal. Summed up: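 Transiently transfected HepG2 cells report endogenous transcription factor activity via cis-element-driven reporter units. After 24 h compound exposure, reporter mRNA was measured by RT-PCR with capillary electrophoresis; bidirectional fitting against DMSO baseline.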

The nature of test [2]: ATG_ISRE_CIS: Attagene CIS-FACTORIAL HepG2 Assay for human Interferon Regulatory Factor 1 (IRF1) binding to an Interferon-Stimulated Response Element (ISRE) (AID 2282948). Particulars: HepG2 ISRE cis-reporter (Attagene), mRNA transcription readout; actives raise or lower the signal. Summed up:
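HepG2 cells transiently transfected with multiplexed cis-promoter reporter units; after 24 h compound exposure, reporter mRNA quantified by RT-PCR, FAM labelling, HpaI digestion and capillary electrophoresis. Bidirectional fit versus DMSO baseline.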

A short description of test [3]: ATG_M_32_CIS: Attagene CIS-FACTORIAL HepG2 Assay for M32 Transcription Factor (Internal Marker) (AID 2282949).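 Further: background control marker of the multiplexed CIS panel rather than a real target.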 Particulars: HepG2 Attagene cis-factorial M32 reporter, mRNA; actives raise or lower the signal. Summed up: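 Following 24 h chemical exposure of HepG2 cells transiently expressing cis-promoter reporter constructs, reporter transcript levels were determined by RT-PCR with fluorescent labelling and capillary electrophoresis, then fitted bidirectionally against DMSO.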

In test [4] the target is Hypoxia-inducible factor 1-alpha (Homo sapiens) (UniProt Q16665). In words: ATG_HIF1a_CIS: Attagene CIS-FACTORIAL HepG2 Assay for human Hypoxia Inducible Factor 1 (HIF1A) (AID 2282951). Particulars: HepG2 Attagene cis-factorial HIF1a reporter transcription; actives raise or lower the signal. Summed up: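 Activity is fitted in both directions relative to DMSO. Reporter transcripts are read by RT-PCR, fluorescent primer extension and capillary electrophoresis after 24 h chemical treatment. The cells are HepG2 carrying transiently transfected cis-element-driven reporter units responding to endogenous factors.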

For test [5], the target named is Hepatocyte nuclear factor 6 (Homo sapiens) (UniProt Q9UBC0). In words: ATG_HNF6_CIS: Attagene CIS-FACTORIAL HepG2 Assay for human Hepatocyte Nuclear Factor 6 (HNF6) (AID 2282952). Particulars: HepG2 Attagene cis-factorial HNF6 reporter transcription; actives raise or lower the signal. Summed up:
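Cells are HepG2 carrying transiently transfected cis-promoter reporter units. Treatment lasts 24 h, after which reporter transcripts are reverse-transcribed, amplified, FAM-labelled and sized by capillary electrophoresis. DMSO serves as baseline.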

Test [6] has as its target Heat shock factor protein 1 (Homo sapiens) (UniProt Q00613). In words: ATG_HSE_CIS: Attagene CIS-FACTORIAL HepG2 Assay for human Heat Shock Transcription Factor 1 (HSE) (AID 2282953). Particulars: HepG2 HSE cis-reporter, Attagene RNA transcription; actives raise or lower the signal. Summed up: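 Liver-derived HepG2 cells carry transiently introduced multiple reporter units governed by cis promoters. Reporter RNA measured 24 h post-dose through reverse transcription, PCR amplification, fluorescent labelling and capillary electrophoresis, normalised to DMSO.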

Test [7] can be described thus: ATG_MRE_CIS: Attagene CIS-FACTORIAL HepG2 Assay for human Metal Responsive Element (MRE) (AID 2282954). Particulars: HepG2 MRE cis-reporter transcription, Attagene multiplex; actives raise or lower the signal. Summed up:
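Fluorescent reporter fragments separated by capillary electrophoresis give mRNA induction for the MRE unit after 24 h treatment of transfected HepG2 cells. Endogenous transcription-factor activity is read; DMSO serves as negative control and baseline.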

The nature of test [8]: ATG_M_06_CIS: Attagene CIS-FACTORIAL HepG2 Assay for M06 Transcription Factor (Internal Marker) (AID 2282950). Particulars: HepG2 Attagene CIS-FACTORIAL M06 internal marker reporter; actives raise or lower the signal. Summed up:
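Cells (HepG2, transiently carrying cis-driven reporter units) receive chemical for 24 h before RNA isolation. Reporter cDNA is PCR-amplified, FAM-labelled by primer extension, HpaI-digested and sized on a capillary analyser.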

Heat shock factor protein 1 (Homo sapiens), sequence (Q00613 whole entry, looked up): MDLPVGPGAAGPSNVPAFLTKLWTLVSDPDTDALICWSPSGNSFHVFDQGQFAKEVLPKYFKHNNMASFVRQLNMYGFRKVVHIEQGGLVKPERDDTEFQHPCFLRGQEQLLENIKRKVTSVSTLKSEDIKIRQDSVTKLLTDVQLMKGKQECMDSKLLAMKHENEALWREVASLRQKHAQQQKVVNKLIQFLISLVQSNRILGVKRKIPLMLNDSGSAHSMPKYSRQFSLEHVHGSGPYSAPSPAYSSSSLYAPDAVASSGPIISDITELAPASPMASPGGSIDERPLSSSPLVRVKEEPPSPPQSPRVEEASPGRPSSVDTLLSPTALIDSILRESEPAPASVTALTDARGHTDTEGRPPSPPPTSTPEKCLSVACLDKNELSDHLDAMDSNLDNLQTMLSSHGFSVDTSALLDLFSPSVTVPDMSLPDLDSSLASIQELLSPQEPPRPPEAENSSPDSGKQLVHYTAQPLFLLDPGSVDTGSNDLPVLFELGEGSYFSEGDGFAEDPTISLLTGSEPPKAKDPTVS
Hypoxia-inducible factor 1-alpha (Homo sapiens), sequence (Q16665 whole entry, looked up): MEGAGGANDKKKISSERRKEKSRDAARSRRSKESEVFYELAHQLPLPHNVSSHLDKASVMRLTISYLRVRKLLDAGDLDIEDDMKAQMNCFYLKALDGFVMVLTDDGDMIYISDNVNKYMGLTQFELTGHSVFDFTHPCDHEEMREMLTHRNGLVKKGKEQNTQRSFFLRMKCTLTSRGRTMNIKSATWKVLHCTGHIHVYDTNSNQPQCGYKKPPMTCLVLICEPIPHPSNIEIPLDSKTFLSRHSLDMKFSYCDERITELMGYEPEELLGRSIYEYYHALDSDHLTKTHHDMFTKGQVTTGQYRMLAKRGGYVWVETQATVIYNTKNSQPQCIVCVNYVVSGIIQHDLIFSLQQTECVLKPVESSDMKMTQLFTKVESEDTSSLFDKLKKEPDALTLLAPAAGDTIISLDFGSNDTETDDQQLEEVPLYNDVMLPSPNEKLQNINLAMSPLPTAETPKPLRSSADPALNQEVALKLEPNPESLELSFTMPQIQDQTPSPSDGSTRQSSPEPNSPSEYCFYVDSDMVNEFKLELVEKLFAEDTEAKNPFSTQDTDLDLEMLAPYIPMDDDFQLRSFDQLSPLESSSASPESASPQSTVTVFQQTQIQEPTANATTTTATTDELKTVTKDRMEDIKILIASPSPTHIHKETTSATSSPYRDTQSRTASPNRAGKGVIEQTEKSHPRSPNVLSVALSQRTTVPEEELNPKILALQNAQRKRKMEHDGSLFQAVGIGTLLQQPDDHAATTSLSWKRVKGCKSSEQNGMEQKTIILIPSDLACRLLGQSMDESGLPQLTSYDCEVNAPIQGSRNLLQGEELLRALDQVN
Hepatocyte nuclear factor 6 (Homo sapiens), sequence (Q9UBC0 whole entry, looked up): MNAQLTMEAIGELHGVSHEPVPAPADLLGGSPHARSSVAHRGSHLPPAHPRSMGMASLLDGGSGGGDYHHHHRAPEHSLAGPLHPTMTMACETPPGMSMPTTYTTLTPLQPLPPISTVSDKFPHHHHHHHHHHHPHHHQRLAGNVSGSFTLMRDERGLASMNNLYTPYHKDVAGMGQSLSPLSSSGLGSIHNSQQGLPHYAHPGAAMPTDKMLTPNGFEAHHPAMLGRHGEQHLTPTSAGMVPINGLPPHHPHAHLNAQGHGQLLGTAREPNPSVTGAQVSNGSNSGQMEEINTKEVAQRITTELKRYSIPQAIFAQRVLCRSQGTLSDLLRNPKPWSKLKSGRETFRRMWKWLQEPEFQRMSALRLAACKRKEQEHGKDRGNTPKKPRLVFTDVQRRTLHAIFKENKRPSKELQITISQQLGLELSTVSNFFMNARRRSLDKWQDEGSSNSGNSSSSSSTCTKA

With `COC(=O)C(C)Oc1ccc(Oc2ncc(C(F)(F)F)cc2Cl)cc1` (configuration not stated), the outcome in test [1], in test [2], in test [3], in test [4], in test [5] and in test [6] was inactive. In addition, the AC50 in test [7] was 100 µM (active).

For `C=C(C)C(=O)OCCN(C)C`, the outcome in test [1], in test [2], in test [3], in test [4], in test [5] and in test [6] was inactive. For the same compound, the compound was called inactive in test [7].

For `O=C(O)c1ccccc1O`, the compound was called inactive in test [1], in test [2], in test [3], in test [4], in test [5] and in test [6]. The outcome in test [7] was inactive.

Take `COc1ccccc1NC(=O)CC(C)=O`: the compound was classed as inactive in test [1], in test [2], in test [3], in test [4], in test [5] and in test [6]. Further, in test [7], the outcome was inactive.

`CCCC(O)C(CC)CO` (configuration not stated): the compound was called inactive in test [1], in test [2], in test [3], in test [4], in test [5] and in test [6].

On to `C[N+](C)(C)CCO`, for which the call in test [1], in test [2], in test [3], in test [8], in test [5] and in test [7] was inactive.

For `c1ccc(Sc2ccccc2)cc1`, the result in test [1], in test [2], in test [3], in test [4], in test [5] and in test [6] was inactive. In test [7], the call was inactive.

In the case of `CC(=O)CCC=C(C)CCC=C(C)C`, the compound was called inactive in test [1], in test [2], in test [3], in test [8], in test [4] and in test [5]. The compound was called inactive in test [6] and in test [7].

As for `CCCCN(CCCC)CCCCCCN(CCCC)CCCC`, the compound was classed as inactive in test [1], in test [2], in test [3], in test [8], in test [5] and in test [6]. For the same compound, the outcome in test [7] was inactive.

Consider `CCCCCCCCCC(=O)OCC`, for which the compound was classed as inactive in test [1], in test [2], in test [3], in test [4], in test [5] and in test [6]. Also, the outcome in test [7] was inactive.

As to `COC(=O)c1cccc(C(=O)OC)c1`, the call in test [1], in test [2], in test [3], in test [8], in test [5] and in test [6] was inactive. In test [7], the call was inactive.

On to `C=CC(C)CCCC(C)(C)O` (configuration not stated), for which the call in test [1], in test [2], in test [3], in test [8] and in test [5] was inactive.

On to `C=C(C)CCCC(C)CCO` (configuration not stated), for which the compound was called inactive in test [1], in test [2], in test [3], in test [8], in test [5] and in test [6]. Besides, the result in test [7] was inactive.

For the compound `C=CC(=O)OCCCCCC`, the compound was called inactive in test [1], in test [2], in test [3], in test [5], in test [6] and in test [7].

`CCNC(=S)NCC`: the call in test [1], in test [2], in test [3], in test [8], in test [5] and in test [6] was inactive. Moreover, in test [7], the call was inactive.

As for `CCCCCCCCOC(C)=O`, the compound was classed as inactive in test [1], in test [2], in test [3], in test [8], in test [4] and in test [5]. Moreover, the result in test [6] and in test [7] was inactive.

In the case of `CC(=O)Nc1cc(S(=O)(=O)O)cc2cc(S(=O)(=O)O)c(N=Nc3ccccc3)c(O)c12`, the result in test [1], in test [2], in test [3], in test [8], in test [5] and in test [6] was inactive. Also, in test [7], the call was inactive.

Regarding `CCCCCC1C(=O)CCC1CC(=O)OC` (configuration not stated), the call in test [1], in test [2], in test [3], in test [8], in test [4] and in test [5] was inactive. Further, the call in test [7] was inactive.

As for `Nc1ccn([C@H]2CC[C@@H](CO)O2)c(=O)n1`, the compound was classed as inactive in test [1], in test [2], in test [3], in test [5], in test [6] and in test [7].

`OCC=Cc1ccccc1`: the compound was classed as inactive in test [1], in test [2], in test [3], in test [5], in test [6] and in test [7].

Take `CCOC(=O)C=Cc1ccccc1`: the result in test [1], in test [2], in test [3], in test [8], in test [4] and in test [5] was inactive. The compound was called inactive in test [7].

Take `CC(C)CCCC(C)(C)O`: the compound was called inactive in test [1], in test [2], in test [3], in test [8], in test [4] and in test [5]. Further, in test [7], the compound was classed as inactive.

On to `CC(=O)OC/C=C(C)/C=C/C=C(C)/C=C/C1=C(C)CCCC1(C)C`, for which the AC50 in test [1] was 159 µM (active); in test [2], 72.8 µM (active); in test [6] it was 155 µM (active); in test [7] it was 100 µM (active). Besides, the compound was classed as inactive in test [3], in test [8] and in test [5].

Regarding `NS(=O)(=O)c1cc(C(=O)O)c(NCc2ccco2)cc1Cl`, the result in test [1], in test [2], in test [3], in test [8], in test [4] and in test [6] was inactive.

`CC(C)C(=O)c1ccccc1`: the outcome in test [1], in test [2], in test [3], in test [4], in test [5] and in test [6] was inactive. The compound was classed as inactive in test [7].

In the case of `NNC(=O)OCc1ccccc1`, the result in test [1], in test [2], in test [3], in test [8], in test [5] and in test [6] was inactive. The outcome in test [7] was inactive.

Turning to `CCCCCCCCCCCCS`, the outcome in test [1], in test [2], in test [3], in test [5], in test [6] and in test [7] was inactive.

With `COC(=O)c1ccc(C(=O)OC)cc1`, the result in test [1], in test [2], in test [3], in test [8], in test [4] and in test [5] was inactive. Besides, in test [7], the result was inactive.

`N#CCCNCCC#N`: the result in test [1], in test [2], in test [3], in test [8], in test [4] and in test [5] was inactive. Besides, the outcome in test [6] and in test [7] was inactive.

With `CCCCCCCCCCO[C@@H]1O[C@H](CO)[C@@H](O)[C@H](O)[C@H]1O`, the compound was classed as inactive in test [1], in test [2], in test [3], in test [4], in test [5] and in test [6]. The outcome in test [7] was inactive.

`CCO[Si](CC)(OCC)OCC`: the compound was classed as inactive in test [1], in test [2], in test [3], in test [5], in test [6] and in test [7].

For `CC(CO)c1ccccc1` (configuration not stated), the outcome in test [1], in test [2], in test [3], in test [4], in test [5] and in test [6] was inactive. The compound was classed as inactive in test [7].
